Measurements: PubChem BioAssay AID1626 (SRMLSC, 2009)
The whole screen tested about 220,000 compounds, of which about 2,000 (0.91%) were called active. Another 2% or so got no clear call; they are omitted. The list is a sample of the results. Results with a measured potency or affinity are listed apart. Values without a mark were called inactive. Rule as the data show it: inconclusive = inhibition above about 80% without an active follow-up result; inactive = below that; test concentration not stated here.

assay: M. tuberculosis H37Rv growth inhibitors, H37Rv strain (AID 1626); conditions: stronger effect = higher value, concentration not given here;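 also: bacteria incubated seven days before Alamar blue readout; 0% = bacteria only wells and 100% = bacteria with antibiotic wells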

In order of rising inhibition:
1. COc1ccc(C(=O)Nc2ccc(NC(=O)c3cccs3)cc2)cc1Cl  -14.7%
2. O=C(Nc1ccc(F)cc1)c1ccc(S(=O)(=O)N2CCOCC2)o1  -14.1%
3. CCCCN(C)CCC(=O)Nc1ccc(OC)cc1OC  -13.6%
4. CCn1c(COc2cccc3ccccc23)nnc1SCC(N)=O  -13.4%
5. Cn1c(-c2sc(=S)n(-c3ccccc3)c2N)nc2ccccc21  -12.8%
6. CC1(C)Cc2c(sc3c2c(=O)n(-c2cccc(Cl)c2)c(=O)n3CC(N)=O)CO1  -12.2%
7. COc1ccc(CN(CC2CCCO2)C(=O)c2cc3sccc3n2C)c(OC)c1 (centres undefined)  -12%
8. O=C(Nc1nnc(-c2cccnc2)s1)c1cccs1  -11.7%
9. COC(C[C@@H](O)C[C@@H](O)COCc1ccccc1)OC  -11.1%
10. Cc1ccc(-c2c(C#N)c(N)nc3c2CCCC3)o1  -11.1%
11. Cn1c(COc2ccccc2)nnc1SCC(=O)NNC(=O)C1CCCCC1  -10.3%
12. O=C(O)c1ccc(-c2noc(-c3cccc(F)c3)n2)cc1  -9.57%
13. N#Cc1c(SCC(=O)O)nc(-c2ccccc2)c2c1CCCC2  -9.5%
14. CCN(c1ccccc1)S(=O)(=O)c1ccc(Cl)c(C(=O)OCC(=O)NC(=O)C(C)C)c1  -9.03%
15. Cc1ccsc1C(C(=O)NC1CCCCC1)N(C(=O)c1csnn1)C1CC1 (centres undefined)  -8.93%
16. Cc1cc(C)c(S(=O)(=O)N(C)CC(=O)NCc2ccccn2)c(C)c1  -8.63%
17. Cc1nc2ccccc2c(=O)n1NC(=O)/C=C/c1ccccc1Cl  -8.45%
18. Cc1ccc(C)c2c1[nH]c1ccccc12  -8.26%
19. O=C1CC(c2cccs2)Cc2nc(NCC3CCCO3)ncc21 (centres undefined)  -8.23%
20. Cc1ccc(/C=N/NC(=O)c2cccnc2)s1  -7.82%
21. Cc1nc2ccccc2n1CCc1ccccc1  -7.4%
22. CN(C)C(/C=C/Nc1cccc([N+](=O)[O-])c1)=C(C#N)C#N  -7.29%
23. CC(=O)c1c(C(C)=O)c(C)n(-c2cccc([N+](=O)[O-])c2)c1C  -7.09%
24. COc1cccc(C(c2nnnn2CS(=O)(=O)c2ccc(C)cc2)N2CCN(C)CC2)c1OC (centres undefined)  -6.9%
25. COC(=O)CSc1nc2c(c(-c3ccc(O)cc3)c1C#N)CCCC2  -6.65%
26. COc1cccc(/C=N/n2c(SC)nnc2-c2ccccc2)c1OC  -6.45%
27. COc1ccc(NC(=O)C(C)N2c3cccc4cccc(c34)S2(=O)=O)cc1OC (centres undefined)  -6.4%
28. COc1ccc(-n2c(C)cc(C(=O)CCl)c2C)cc1  -6.35%
29. O=S1(=O)CCN(OCc2ccc(F)cc2Cl)CC1  -5.47%
30. CCn1c(SCC(=O)O)nnc1-c1cccnc1  -5.44%
31. CCOC(=O)N1CCN(C(=S)Nc2cccc(C)c2)CC1  -4.85%
32. COc1cccc(C(C(=O)NC(C)(C)C)N(CC(C)C)C(=O)CCC(=O)Nc2cc(C)on2)c1OC (centres undefined)  -4.52%
33. Cc1ccccc1NC(=O)NC(C)(C)CC(C)(C)C  -4.38%
34. O=C(NCc1ccccc1)c1nc2c(nnn2Cc2cccc(Cl)c2)c(=O)[nH]1  -4.36%
35. O=C(CCN1C(=O)c2ccccc2C1=O)C1=NN[C@@H]2C(=O)N(c3ccc4c(c3)OCO4)C(=O)[C@H]12  -4.07%
36. CCOC(=O)c1sc2nc(N3CCOCC3)c3c(c2c1N)CC(C)(C)N(C)C3  -3.62%
37. Cc1ccccc1NC(=O)CSc1nc2c(c(-c3ccco3)c1C#N)CCCC2  -3.31%
38. Cc1cc(C(=O)Nc2ccc3c(c2)OCCO3)c2ccccc2n1  -3.31%
39. CC(C)CCNC1=CC(=O)CC(c2ccccc2)C1 (centres undefined)  -3.24%
40. O=C(c1ccc(NC2=NC3CS(=O)(=O)CC3S2)cc1)N1CCN(C(=O)c2ccco2)CC1 (centres undefined)  -2.98%
41. CCN(CC)C(=O)C1=C(C)NC(=O)NC1c1ccccc1F (centres undefined)  -2.9%
42. CC(C)c1ccc(NC(=O)Cn2cccc2C2=NC(c3ccccc3)CO2)cc1 (centres undefined)  -2.83%
43. COc1ccc2[nH]c(=O)c(CN(C(=O)c3cccnc3)c3ccccc3C)cc2c1  -2.62%
44. COc1cccc(NC(=O)CSc2nc3c(c(-c4ccco4)c2C#N)CCCC3)c1  -2.62%
45. CCOc1cc(C)nc(Oc2ccc(=O)[nH]n2)n1  -1.8%
46. c1ccc2c(c1)[nH]c1cnccc12  -1.77%
47. O=C(O)CSc1nnc(COc2cccc3ccccc23)n1Cc1ccccc1  -1.72%
48. CCn1ccnc1CN(C)Cc1cn(C)nc1-c1ccccc1F  -1.63%
49. COC(=O)CSc1cnc2ccccc2n1  -1.39%
50. CCOC(=O)C1=CN(Cc2ccc(OC)cc2)C=C(C(=O)OCC)C1c1cccs1  -0.52%
51. CCN(CC)c1nc(Oc2ccc(=O)[nH]n2)nc(N2CCOCC2)n1  0.81%
52. Cc1ccc(-n2cc(CN3CCC(CO)(Cc4ccccc4)CC3)cn2)cc1  0.885%
53. O=C(Nc1ccc(NC(=O)c2ccccn2)cc1)C(=O)Nc1ccc2c(c1)OCCO2  1.18%
54. COc1ccc(C(CCN)Cc2ccccc2)cc1 (centres undefined)  1.28%
55. OCC1(Cc2cccc(C(F)(F)F)c2)CCN(Cc2cc(F)cc(F)c2)CC1  1.35%
56. CCCC(=Nc1ccccc1OC)C1=C(O)CC(c2ccccc2)CC1=O (centres undefined)  2.17%
57. CN(CC(=O)Nc1ccc(S(=O)(=O)N2CCCC2)cc1)CC(=O)Nc1cccc(F)c1  2.32%
58. CC(=O)c1ccc(NC(=O)c2ccc(CNc3c(N4CCCC4)c(=O)c3=O)cc2)cc1  2.39%
59. COc1ccc(-c2c(C#N)c(SCC(N)=O)nc3c2CCCC3)cc1  2.47%
60. CCSc1nc2c(c(-c3ccc(C)o3)c1C#N)CCCC2  2.67%
61. COc1cc(NC(=O)CSc2nnc(Cn3nnc4ccccc43)n2C)cc(OC)c1  3.53%
62. CNCCOc1ccccc1OC(C)C  4.14%
63. O=C(O)c1ccc(C(=O)O)c(C(=O)c2ccccc2)c1  4.19%
64. Cn1c(SCC(=O)N2CCCc3ccccc32)nc2cccnc21  4.22%
65. O=C(NCc1ccc(Cl)cc1)c1ccc(CNc2c(N3CCCC3)c(=O)c2=O)cc1  4.26%
66. COC(=O)CSc1nc(-c2ccccc2)nc2ccccc12  5.34%
67. O=C(Nc1ccc(S(=O)(=O)Nc2ccc(Cl)cc2)cc1)C1CCCO1 (centres undefined)  5.71%
68. Cc1nn(Cc2ccc(F)cc2Cl)c(C)c1[N+](=O)[O-]  5.81%
69. Cc1ccccc1Nc1cc(C(=O)NCC2CCCO2)c2ccccc2n1 (centres undefined)  5.9%
70. COc1ccc2[nH]c(=O)c(CN(CCCN3CCOCC3)C(=O)NCc3ccccc3)cc2c1  6.13%
71. COC(=O)C1CCN(C(=O)c2sc3nc(-c4ccc(F)cc4)cn3c2C)CC1  6.16%
72. CCC(=Nc1ccccc1OC)C1=C(O)CC(c2ccccc2)CC1=O (centres undefined)  6.17%
73. Cc1ccc(-n2c(C)nn(CCOc3ccccc3)c2=O)cc1  6.33%
74. COc1cccc(OCc2nnc(SCC(=O)OC3CCCCC3)n2C)c1  6.41%
75. O=C(Nc1ccc2c(c1)OCCO2)c1ccccc1F  6.75%
76. CC(=O)Nc1ccc(C(=O)N/N=C/c2ccc(F)cc2)cc1  7.2%
77. Cc1ccc(CN(C(=O)Cc2cccs2)C(C(=O)NC2CCCC2)c2ccncc2)cc1 (centres undefined)  7.49%
78. N#Cc1c(N)n(CCc2ccc(F)cc2)c2nc3ccccc3nc12  7.97%
79. COc1cc2c(cc1NC(=O)CSc1nnc(Cc3cccs3)n1Cc1ccco1)oc1ccccc12  7.99%
80. CN1CCN(CC#CC(C)(O)C2CC3C=CC2C3)CC1 (centres undefined)  8.02%
81. CC1CN(c2ncnc3c2c(-c2ccccc2)cn3-c2ccc(F)cc2)CC(C)O1 (centres undefined)  8.16%
82. CN1Cc2c(N3CCOCC3)nc3sc(C(=O)c4ccccc4)c(N)c3c2CC1(C)C  8.23%
83. Cc1ccc(-c2csc(=Nc3cccnc3)n2CCCN2CCCC2=O)cc1C  8.37%
84. CCC(=O)NC(=S)Nc1cccc(NC(=O)c2ccccc2Cl)c1  8.67%
85. Cc1cc(C)cc(NC(=O)c2ccc(CNc3c(N4CCOCC4)c(=O)c3=O)cc2)c1  12.3%
86. Cc1cc(Nc2ccc(C)c(Cl)c2)nc(N2CCOCC2)n1  12.8%
87. N#C/C(=C\c1ccc(C(=O)O)cc1)S(=O)(=O)c1cc(Br)ccc1Br  17%
88. Cc1ccccc1OCCNc1cc(N2CCN(CCO)CC2)ccc1[N+](=O)[O-]  27.5%
89. CC(C)(C)c1ccc(OC(=O)c2ccc3nsnc3c2)cc1  29.5%
90. CC(C)(Oc1ccc(Cl)cc1)C(=O)OCn1nnc2ccccc2c1=O  62.5%
91. Cc1ccc(OC(=O)c2ccc3snnc3c2)cc1  68.6%
92. CCOc1ccc(-n2c(N)c(-c3nc4ccccc4n3C)c3nc4ccccc4nc32)cc1  70.5%
93. COC(=O)CSc1nc(-c2ccc(C)cc2)c2c(c1C#N)CCCC2  72.2%
94. O=C(NCc1ccc(Cl)cc1)c1ccc(CNc2c(N3CCOCC3)c(=O)c2=O)cc1  87.6%
